# Assay results: PubChem BioAssay AID598 (SRMLSC, 2007)
# The whole screen tested about 85,000 compounds, of which about 5,100 (6%) were called active. The sample as a whole holds a higher share of actives than the screen did. A number with no mark means an inactive call.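 The calls were made as follows: active = viability at or below 40%; inactive = viability above 40%.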
# Assay: proliferation blockers of H69AR lung cancer cells, primary screen, cell-based, human, 86K library (AID 598);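 also: multidrug resistant small cell line overexpressing MRP-1 efflux transporter; 100% = mean luminescence of untreated control wells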
# Conditions: H69AR lung tumor viability, ATP luminescence, 72 h; at 10 µM; hits give low values
row,Structure (SMILES),viability
1,CCOc1ccc(C(O)Cn2c(=N)n(CCN3CCCCC3)c3ccccc32)cc1 (stereo not drawn),44.7%
2,COc1ccc(CCNS(=O)(=O)c2ccc(Cl)s2)cc1OC,93%
3,COc1ccc(CCn2c(-c3ccco3)nc3nc4ccccc4nc32)cc1OC,55.4%
4,O=C(CCS(=O)(=O)c1ccccc1)Nc1nc2c(s1)CCCC2,17.5% (active)
5,COC(=O)c1sc(=S)n(-c2ccc(Cl)cc2)c1C,90%
6,NC(=O)C1(N2CCCCC2)CCN(C2CC(=O)N(Cc3ccc(N4CCCC4=O)cc3)C2=O)CC1 (stereo not drawn),100%
7,Cc1ccc(S(=O)(=O)c2c(COC(=O)c3cccc(Cl)c3)c(-c3ccccc3)nn2C)cc1,87.9%
8,Cc1ccc(Cc2c(C)nc3nc(SCC(=O)NCCN4CCOCC4)nn3c2C)cc1,93.9%
9,C/C=C/C(=O)Nc1nnc(C(C)C)s1,96.5%
10,CCOC(=O)c1[nH]c2c(c1C)C(=O)CC(c1ccc(N(C)C)cc1)C2 (stereo not drawn),100%
11,Cn1c(C(=O)NCCCN2CCN(c3cccc(Cl)c3)CC2)cc2c(=O)n(C)c3ccccc3c21,1.66% (active)
12,C#CCN(N(C)c1ncc(C(F)(F)F)cc1Cl)S(=O)(=O)c1ccc2ccccc2c1,84%
13,CCN1CC=C2C(C#N)=C(N)C(C#N)(C#N)[C@H](c3ccoc3)[C@H]2C1,84.8%
14,O=C(NCc1ccccc1)[C@@H]1CSC2c3ccccc3C(=O)N21 (stereo partly drawn),78.5%
15,CCOCc1nnc(NC(=O)CSc2ccc(C)cc2)s1,94.8%
16,CCOCCn1c(C(C)C)nc2ccccc21,102%
17,CCn1c(COc2ccc(OC)cc2)nnc1SCC(=O)Nc1cc(OC)ccc1OC,71.4%
18,CC(C)c1nc(N2CCOCC2)c(C#N)c2c1COC(C)(C)C2,79.6%
19,CCOc1cccc(-c2nnc3sc(COc4ccc(OC)cc4)nn23)c1,51.3%
20,Cc1cc(C)n(-c2nc(SCC(=O)N3CCCC3)c3c4c(sc3n2)CCCC4)n1,57.6%
21,CCCc1nc2ccccc2c(=O)n1NC(=O)c1c(O)c2ccccc2[nH]c1=O,86.6%
22,O=C(c1ccc(Cl)c(Cl)c1)N1CCCC1,95.3%
23,NNC(=O)C1CCCn2c1nc1sc3c(c1c2=O)CCCC3 (stereo not drawn),91.5%
24,CC(=O)N1CCN(c2cccc(C)c2C)CC1,107%
25,CCC(C)c1ccc(O)c(/C=N/O)c1 (stereo not drawn),21.6% (active)

row,Structure (SMILES),viability
1,O=C(c1cn(-c2ccccc2)nc1-c1cccnc1)N1CCCCC1,90.8%
2,COCCOC(=O)C1=C(C)NC(=O)CC1c1cc2c(cc1Br)OCO2 (stereo not drawn),97.1%
3,O=C(Nc1ccc2c(c1)CCC2)c1cccc(S(=O)(=O)N2CCN(c3ccc(F)cc3)CC2)c1,79.3%
4,O=C1c2ccccc2S(=O)(=O)N1CC(O)Cn1c2ccccc2c2ccccc21 (stereo not drawn),92.4%
5,CN(C)c1ccc(CNC2C3CC4CC(C3)CC2C4)cc1 (stereo not drawn),99.4%
6,CC(C)C(=O)N1c2ccccc2NC2=C(C(=O)CCC2)C1c1ccc(N(C)C)cc1 (stereo not drawn),74.9%
7,CCC(=O)Nc1ccc(C(=O)Nc2cccc(OC)c2)cc1,64.6%
8,COc1ccc(C)c(Cn2c(-c3nonc3N)nc3ccccc32)c1,21% (active)
9,COc1ccc(NC(=O)CCN2CCCC2)c(OC)c1,94.6%
10,Cn1ccs/c1=N\S(=O)(=O)c1ccc(C(C)(C)C)cc1,89.4%
11,COc1ccc(CNCCCO)cc1OC,111%
12,CCOc1ccc(N=C2NC(=O)S/C2=C\c2ccc(O)cc2)cc1,47.5%
13,COC(=O)c1c(C)c(C)nc(N)c1C#N,98.1%
14,O=C(Nc1ccc2ccccc2c1)Nc1ccc2snnc2c1,7.33% (active)
15,CCN1CCN(C(c2cccnc2)c2cc(Cl)c3cccnc3c2O)CC1 (stereo not drawn),102%
16,C=CCN(C(=O)Nc1ccc2oc(C)nc2c1)c1ccccc1,78.7%
17,Cc1cccc(CCNS(=O)(=O)c2ccc(S(=O)(=O)NC3CCCC3)cc2)c1,78%
18,CCOC(=O)N1CCC(NC(=O)c2ccc3nc(N4CCOCC4)sc3c2)CC1,95.7%
19,COc1ccc(C(=O)N2CC3(C)CC2CC(C)(C)C3)cc1OC (stereo not drawn),88.7%
20,CCc1c(C)nc2cc(-c3cccs3)[nH]n2c1=O,91.8%
21,CCOC(=O)Nc1sc(C(=O)N(C)C)c(C)c1C(=O)OCC,84.2%
22,OC(COc1ccccc1)Cn1cc(Br)cn1 (stereo not drawn),109%
23,CCOc1ccc2[nH]c(=O)c(CN(Cc3nnnn3Cc3ccccc3)CC3CCCO3)cc2c1 (stereo not drawn),34.3% (active)
24,Cc1cccc(Cn2c(N3CCN(c4ccccc4)CC3)nc3c2c(=O)n(C)c(=O)n3C)c1,72.4%
25,CCOC(=O)CSc1nnc(-c2ccncc2)o1,95.7%

row,Structure (SMILES),viability
1,CC(C)(C)C1CCc2c(sc3nc(SCC(N)=O)nc(N)c23)C1 (stereo not drawn),2.44% (active)
2,CCCCOC(=O)Cn1c(=N)n(CCN(CC)CC)c2ccccc21,91.2%
3,CCOc1ccccc1NC(=O)c1cccnc1,87.4%
4,Cc1[nH]n(-c2cccc(Cl)c2)c(=O)c1-c1ccc(Cl)cc1,109%
5,COC(=O)CCSc1cc([N+](=O)[O-])cc2c1c(C1OCCS1)nn2-c1ccccc1 (stereo not drawn),98.2%
6,COc1ccc(-n2ncc3c(N4CCCc5ccccc54)ncnc32)cc1,100%
7,CCOn1c(SC(C)C)nc2ccccc2c1=O,103%
8,O=C1c2ccccc2C(=O)N1CCCc1nc(-c2ccccc2)no1,95.5%
9,CC(C)(C)n1nnnc1C(c1ccc(F)cc1)N1CCN(Cc2ccc3c(c2)OCO3)CC1 (stereo not drawn),81.2%
10,O=C(Nc1ccc(-c2nnc(-c3ccccc3)o2)cc1)c1ccc(Br)o1,39.8% (active)
11,COc1ccc(N(CC(=O)NC2CCCCC2)C(=O)CNC(=O)c2ccco2)c(OC)c1,97.8%
12,Cc1c(NC(=O)c2coc(=O)c(Br)c2)c(=O)n(-c2ccccc2)n1C,2.66% (active)
13,CCNc1nc(NC(C)C)nc(OCCOC(=O)c2ccccc2)n1,83.5%
14,Cc1noc(COc2ccccc2OCc2onc(C)c2Cl)c1Cl,93.3%
15,CCn1c(SCC(=O)Nc2ccc(S(=O)(=O)Nc3onc(C)c3C)cc2)nnc1-c1ccccc1,98.3%
16,CCOC(=O)CSc1nc2ccc(C)cc2[nH]1,89.4%
17,CC1CCc2c(sc(NC(=O)c3ccc(Cn4cc(Br)cn4)o3)c2C(N)=O)C1 (stereo not drawn),101%
18,O=C(Cc1ccc(-n2c(=O)[nH]c3ccccc3c2=O)cc1)N1CCN(c2cccc(Cl)c2)CC1,89.4%
19,O=C(c1cccc2ccccc12)N1CCN(c2ccccc2F)CC1,56%
20,CC1=NN(c2cccc(Cl)c2)C(=O)C12CC(C)=C(C)CS2 (stereo not drawn),26.9% (active)
21,OC(c1ccccc1)c1nccn1Cc1ccccc1 (stereo not drawn),94.2%
22,O=C(Nc1ccc2oc(-c3ccc4ccccc4c3)nc2c1)c1cccs1,2.65% (active)
23,COC(=O)c1cc(NC(=O)CC2C(=O)NCCN2C(=O)c2ccc(F)cc2)cc(C(=O)OC)c1 (stereo not drawn),80%
24,C/C=C/C(=O)OCC(=O)Nc1ccc(F)cc1Cl,98.4%
25,COc1ccc(N2CCN(CCNC(=O)CCN3C(=O)COc4ccccc43)CC2)cc1,86.1%

row,Structure (SMILES),viability
1,Cc1nc(SCC(=O)Nc2cc(C)on2)c2c3c(sc2n1)CCCC3,94%
2,Cn1c(=O)c2c(ncn2CC(=O)N2CCN(c3ccccc3)CC2)n(C)c1=O,105%
3,COC(=O)c1ccc(NC(=O)C23CC4CC(C2)CC(n2cnc(Cl)n2)(C4)C3)cc1,72.7%
4,O=C(OCc1nnc(-c2ccccc2)o1)c1ccc2c(c1)C(=O)N(CCc1ccccc1)C2=O,33.8% (active)
5,CCN(CC)C(=O)CN(c1cccc(OC)c1)S(=O)(=O)c1ccc(C)cc1,82.3%
6,COc1ccc(-c2nnc(SC(=O)N3c4ccccc4Sc4ccccc43)o2)cc1,4.55% (active)
7,CCc1c(O)nc(SCC(=O)Nc2ccccc2)n(C(C)CC)c1=O (stereo not drawn),74.6%
8,Cc1ccc(C2(C(F)(F)F)N=C3Sc4cc(C)cc(C)c4N3C(=O)N2)cc1 (stereo not drawn),101%
9,COc1cc2c(cc1OC)C(C(=O)NCc1ccco1)C1c3ccccc3CCN1C2=O (stereo not drawn),92.7%
10,COc1ccc(-n2c(SCC(=O)Nc3sc4c(c3C#N)CCCC4)nnc2-c2ccc(O)cc2)cc1,11.8% (active)
11,COc1cccc(NC(=O)CN(C)S(=O)(=O)c2ccc(C)cc2)c1,89.9%
12,CC(Nc1nc(N2CCCC2)nc2ccccc12)c1ccccc1 (stereo not drawn),12.4% (active)
13,CC1=CC(C)(C)Nc2ccc(OC(=O)CN3C(=O)C4CCCCC4C3=O)cc21 (stereo not drawn),0.5% (active)
14,Cc1cc(C)c2c(n1)nn1c(N3CCN(c4cccc(Cl)c4)CC3)cc(C)nc21,17.6% (active)
15,CC1CC2=C(CC1/C=N/NC(N)=S)C(C)(C)CCC2 (stereo not drawn),2.3% (active)
16,O=C(Nc1cccc(F)c1)c1ccc(S(=O)(=O)N2CCCC2)cc1,84.8%
17,Cc1cccc(-c2noc(-c3ccc(F)cc3)n2)c1,91.5%
18,CCCC(=O)Nc1ccc(C(=O)NCCCn2ccnc2)cc1,15.8% (active)
19,CC(=O)N1CCN(CCN=CC2=C(O)CC(C)(C)CC2=O)CC1,101%
20,Cc1noc(/C=C/c2ccco2)c1S(=O)(=O)N1CCC(C(=O)N2CCc3ccccc32)CC1,81.4%
21,CCOC(=O)c1c(C)nc2c(c1C)c(=O)oc1ccccc12,98.3%
22,O=C(NCCSCc1ccccc1)c1ccc(Cl)c(S(=O)(=O)N2CCOCC2)c1,72.6%
23,Cn1c(=O)c(=O)n(C)c2cc(S(=O)(=O)NCCc3ccccc3)ccc21,94.1%
